Several values for one entry are separate records, joined by “and”; a condition that tells them apart may be missing. Identical values can stand only once. Results filed as inconclusive are left out. Where a call stands in place of a potency, no number is given. Activity calls are given as the source filed them. Unless noted, calls come from the whole dose curve; as a rule, active = well fitted curve in the direction sought with a large enough effect in the repeat runs; inconclusive = weak or mixed curves; inactive = no such curve, though single readings can be large; an effect the other way counts as inactive or inconclusive.
What was measured:
[1] = qHTS assay for small molecule agonists of the p53 signaling pathway (AID 651631; calls by dose curve; note: nearly all actives have a fitted effect of over 15% in size; note: potency is the fitted concentration of half-maximal effect)
Outline: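 HCT-116 cells carrying a stable p53 response element–beta-lactamase reporter were plated, rested 5 h at 37 °C, then exposed to compound in DMSO for 16 h at 37 °C; reporter activity was read as FRET substrate fluorescence after 2 h at room temperature.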

[2] = qHTS assay for small molecules that induce genotoxicity in human embryonic kidney cells expressing luciferase-tagged ATAD5 (AID 651632); note: nearly all actives have a fitted effect of over 15% in size
Outline: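 A rise in luciferase signal from ATAD5-tagged HEK293T cells marks genetic stress. Cells were exposed to compounds for 16 hr at 37C, 5% CO2, then luciferase was quantified after a 30 min room-temperature incubation with Amplite.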

[3] = qHTS assay for small molecule agonists of the p53 signaling pathway - cell viability (AID 651633; calls by dose curve; note: series mostly up to about 83 µM; nearly all actives have a fitted effect of over 30% in size)
Outline: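 p53RE-bla cells, seeded at 4,000 per well and rested 5 h at 37 C/5% CO2, received compounds in DMSO for 16 h at 37 C. CellTiter-Glo was then added, and luminescence was read after 30 min at room temperature to gauge cytotoxicity.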

[4] = qHTS assay for small molecules that induce genotoxicity in human embryonic kidney cells expressing luciferase-tagged ATAD5 - cell viability (AID 651634; calls by dose curve; note: nearly all actives have a fitted effect of over 25% in size)
Outline: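 Cytotoxicity counter-readout: after 15.5 hr compound treatment at 37C, live-cell protease activity in ATAD5-luciferase HEK293T cells measured by CellTiter-Fluor fluorescence, 30 min development at 37C.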

[5] = qHTS assay to test for compound auto fluorescence at 590 nm (red) in HepG2 cells (AID 720674)
Outline: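 Compound auto-fluorescence is scored relative to Rose Bengal sodium, measured at 540/590 nm in live HepG2 cultures after 1 hr compound contact (37 C, 5% CO2).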

[6] = qHTS assay to test for compound auto fluorescence at 535 nm (green) in HepG2 cells (AID 720675)
[7] = qHTS assay to test for compound auto fluorescence at 460 nm (blue) in HEK293 cells (AID 720678)
Outline: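 After cell attachment (4-5 hr, 37C), compounds were pinned onto HEK293 monolayers in 10% dialyzed FBS medium. The blue channel (405/460 nm) was read following overnight culture. Equivalency was calculated against triamterene.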

[8] = qHTS assay to test for compound auto fluorescence at 590 nm (red) in HEK293 cells (AID 720679)
Outline: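 Plates of HEK293 cells (10% dialyzed FBS) are treated with 23 nL compound or DMSO vehicle after a 4-5 hr attachment period, incubated overnight at 37C, and read for red fluorescence at 540/590nm.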

[9] = qHTS assay to test for compound auto fluorescence at 535 nm (green) in HEK293 cells (AID 720680)
[10] = qHTS assay to test for compound auto fluorescence at 460 nm (blue) in HEK293 cell free culture (AID 720681)
Outline: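 Test compounds were pinned into cell-free culture medium (DMEM with 10% FBS) and fluorescence was read directly at Ex/Em 405/460 nm. Signals were expressed as fluorescence equivalents of triamterene, with DMSO vehicle as control.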

[11] = qHTS assay to test for compound auto fluorescence at 535 nm (green) in HEK293 cell free culture (AID 720682)
Outline: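 Read-out: 485/535 nm fluorescence intensity, calibrated against fluorescein. Medium only (DMEM + 10% FBS, no cells); test compound or DMSO vehicle added by pintool before plate reading.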

[12] = qHTS assay to test for compound auto fluorescence at 590 nm (red) in HEK293 cell free culture (AID 720683)
Outline: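 Tox21 10K library compounds were pinned into cell-free DMEM with 10% FBS and fluorescence was read at excitation 540 nm. Activity is expressed as Rose Bengal sodium equivalency.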

[13] = qHTS assay to test for compound auto fluorescence at 590 nm (red) in HepG2 cell free culture (AID 720684)
Outline: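 Ex 540 / Em 590 nm read of compound in cell-free MEM (10% FBS). Rose Bengal sodium reference.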

[14] = qHTS assay to test for compound auto fluorescence at 460 nm (blue) in HepG2 cell free culture (AID 720685)
Outline: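 Cell-free plates of MEM plus 10% FBS received 23 nL compound or DMSO vehicle; blue-channel (405/460 nm) intensity scored against triamterene as reference fluorophore.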

[15] = qHTS assay to test for compound auto fluorescence at 460 nm (blue) in HepG2 cells (AID 720687)
Outline: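 Cells (2,000/well in MEM with 10% FBS) attached overnight at 37 C, then were exposed to compound or DMSO for 1 hr at 37 C, 5% CO2. Fluorescence read at Ex/Em 405/460 nm, expressed as triamterene-equivalent signal.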

[16] = molecular target: Glucocorticoid receptor (Homo sapiens) (UniProt P04150); test: qHTS assay to identify small molecule agonists of the glucocorticoid receptor (GR) signaling pathway (AID 720691; active = well fitted activation curve with a large enough effect in the signal ratio in the repeat runs, not every such curve was filed as active; the % refers to the signal ratio)
Outline: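 Agonist-mode qHTS in HeLa cells stably expressing a glucocorticoid-response-element beta-lactamase reporter. Fluorescence intensity read with FRET substrate (2 h, room temperature) after 18 h compound treatment at 37 C.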

[17] = molecular target: Glucocorticoid receptor (Homo sapiens) (UniProt P04150); test: qHTS assay to identify small molecule antagonists of the glucocorticoid receptor (GR) signaling pathway (AID 720692; active = well fitted inhibition curve with a large enough effect in the signal ratio in the repeat runs, not every such curve was filed as active; the % refers to the signal ratio)
Outline: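 Inhibition of dexamethasone-driven (5 nM final) beta-lactamase expression was measured in GRE-reporter HeLa cells over 18 h at 37C. Fluorescence was read after 2 h with the B/G FRET substrate at room temperature.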

[18] = qHTS assay for small molecule disruptors of the mitochondrial membrane potential - cell viability (AID 720634; calls by dose curve;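 note: human HepG2 liver cancer cells; series mostly up to about 83 µM; nearly all actives have a fitted effect of over 20% in size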)
Outline: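 Cytotoxicity was quantified from ATP content by CellTiter-Glo luminescence in the same wells as the MMP dye read-out. HepG2 (2,000 cells/well) were plated overnight and exposed to compounds for 1 hr at 37 C.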

[19] = qHTS assay for small molecule disruptors of the mitochondrial membrane potential (AID 720635); note: potency is the fitted concentration of half-maximal effect
Outline: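 HepG2 cells (2,000/well) attached overnight at 37C, then took compound for 1 hr at 37C, 5% CO2. Mito-MPS dye was added for 30 min; fluorescence was read at 490/535 nm (monomers) and 540/590 nm (aggregates).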

[20] = qHTS assay to test for compound auto fluorescence at 535 nm (green) in HepG2 cell free culture (AID 720686)

Glucocorticoid receptor (Homo sapiens), sequence (P04150 whole entry, looked up): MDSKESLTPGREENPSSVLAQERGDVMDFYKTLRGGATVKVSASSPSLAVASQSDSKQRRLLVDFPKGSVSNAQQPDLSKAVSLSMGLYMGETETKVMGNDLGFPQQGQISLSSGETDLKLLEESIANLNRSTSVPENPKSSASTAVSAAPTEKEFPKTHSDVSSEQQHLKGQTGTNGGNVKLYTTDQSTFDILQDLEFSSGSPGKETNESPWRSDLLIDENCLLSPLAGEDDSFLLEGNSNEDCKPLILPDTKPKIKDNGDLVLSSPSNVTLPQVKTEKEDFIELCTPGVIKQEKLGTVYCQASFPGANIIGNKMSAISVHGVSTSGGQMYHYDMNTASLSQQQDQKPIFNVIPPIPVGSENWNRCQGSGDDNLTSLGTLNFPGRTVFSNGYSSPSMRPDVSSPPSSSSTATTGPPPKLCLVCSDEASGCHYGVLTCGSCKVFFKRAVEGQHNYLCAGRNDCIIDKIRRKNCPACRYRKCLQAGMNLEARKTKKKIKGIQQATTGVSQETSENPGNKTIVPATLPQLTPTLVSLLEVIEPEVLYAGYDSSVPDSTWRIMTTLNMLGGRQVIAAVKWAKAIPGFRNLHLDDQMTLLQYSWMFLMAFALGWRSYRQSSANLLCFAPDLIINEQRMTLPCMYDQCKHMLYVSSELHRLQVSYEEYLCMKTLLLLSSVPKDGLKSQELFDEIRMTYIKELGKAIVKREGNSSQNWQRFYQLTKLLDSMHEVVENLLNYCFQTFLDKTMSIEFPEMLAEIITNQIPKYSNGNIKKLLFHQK

Compound	Potency [1]	Potency [2]	Potency [3]	Potency [4]	outcome [5]	outcome [6]	outcome [7]	outcome [8]	outcome [9]	outcome [10]	outcome [11]	outcome [12]	outcome [13]	outcome [14]	outcome [15]	outcome [16]	Potency [17]	Potency [18]	Potency [19]	outcome [20]
C=C(C)C(=O)OCC(CC)CCCC (stereo unspecified)	inactive	inactive	inactive	inactive	inactive	inactive	inactive	inactive	inactive	inactive	inactive	inactive	inactive	inactive	inactive	inactive	inactive			
CN(C)CCC#N	inactive		inactive	inactive	inactive	inactive	inactive	inactive	inactive	inactive	inactive	inactive	inactive	inactive	inactive	inactive	inactive	inactive	inactive	inactive
CNC(=O)Oc1cccc2ccccc12	inactive		inactive	inactive	inactive	inactive	inactive	inactive	inactive	inactive	inactive	inactive	inactive	inactive	inactive			inactive	13.3 µM (active)	
CNc1cnn(-c2cccc(C(F)(F)F)c2)c(=O)c1Cl	inactive		inactive	inactive	inactive	inactive	inactive	inactive	inactive	inactive	inactive	inactive	inactive	inactive	inactive	inactive	inactive	inactive	inactive	inactive
Nc1cccc(Cl)c1	inactive		inactive	inactive	inactive	inactive	inactive	inactive	inactive	inactive	inactive	inactive	inactive	inactive	inactive			inactive	inactive	inactive
CSc1nnc(C(C)(C)C)c(=O)n1N	inactive		inactive	inactive	inactive	inactive	inactive	inactive	inactive	inactive	inactive	inactive	inactive	inactive	inactive	inactive	inactive	inactive	inactive	
c1ccc2c(c1)CCCC2	inactive	inactive	inactive	inactive	inactive	inactive	inactive	inactive	inactive	inactive	inactive	inactive	inactive	inactive	inactive	inactive	inactive	inactive		inactive
C=CCN=C=S	inactive		inactive	inactive	inactive	inactive	inactive	inactive	inactive	inactive	inactive	inactive	inactive	inactive	inactive			inactive	inactive	inactive
O=C(O)CCCc1ccc(N(CCCl)CCCl)cc1	23.7 µM (active) and 61.4 µM (active) and 34.4 µM (active)		inactive	inactive	inactive	inactive	inactive	inactive	inactive	inactive	inactive	inactive	inactive	inactive	inactive			inactive	inactive	
CCOc1ccc(N)cc1	inactive		inactive	inactive	inactive	inactive	inactive	inactive	inactive	inactive	inactive	inactive	inactive	inactive	inactive	inactive	inactive	inactive	inactive	inactive
OCCCCO	inactive		inactive	inactive	inactive	inactive	inactive	inactive	inactive	inactive	inactive	inactive	inactive	inactive	inactive	inactive	inactive	inactive	inactive	inactive
Cc1cccc(C)c1N	inactive		inactive	inactive	inactive	inactive	inactive	inactive	inactive	inactive	inactive	inactive	inactive	inactive	inactive	inactive	inactive	inactive	inactive	inactive
CC(C)(C)C(=O)CCl	inactive		inactive	inactive	inactive	inactive	inactive	inactive	inactive	inactive	inactive	inactive	inactive	inactive	inactive	inactive	inactive	inactive	inactive	inactive
N#CN=C(N)N	inactive		inactive	inactive	inactive	inactive	inactive	inactive	inactive	inactive	inactive	inactive	inactive	inactive	inactive			inactive	inactive	inactive
CCCOC(=O)c1ccccc1C(=O)OCCC	inactive	inactive	inactive	inactive	inactive	inactive	inactive	inactive	inactive	inactive	inactive	inactive	inactive	inactive	inactive			inactive		
CCCCC(CC)C(=O)Cl (stereo unspecified)	inactive		inactive	inactive	inactive	inactive	inactive	inactive	inactive	inactive	inactive	inactive	inactive	inactive	inactive	inactive	inactive	inactive	inactive	inactive
